For 38 compounds, Potency results are on record in PubChem BioAssay (Tox21).

Results filed as inconclusive are left out. Entries that show only a call come without a potency. Calls of active or inactive are those of the source. Calls come from the whole dose curve; as a rule, active = well fitted activation curve with a large enough effect in the signal ratio in the repeat runs (not every such curve was filed as active); inconclusive = weak or mixed curves, or effect the other way; inactive = no such curve, though single readings can be large or run the other way; the % refers to the signal ratio.

Chain of Peroxisome proliferator-activated receptor gamma (Homo sapiens) (P37231 whole entry, looked up): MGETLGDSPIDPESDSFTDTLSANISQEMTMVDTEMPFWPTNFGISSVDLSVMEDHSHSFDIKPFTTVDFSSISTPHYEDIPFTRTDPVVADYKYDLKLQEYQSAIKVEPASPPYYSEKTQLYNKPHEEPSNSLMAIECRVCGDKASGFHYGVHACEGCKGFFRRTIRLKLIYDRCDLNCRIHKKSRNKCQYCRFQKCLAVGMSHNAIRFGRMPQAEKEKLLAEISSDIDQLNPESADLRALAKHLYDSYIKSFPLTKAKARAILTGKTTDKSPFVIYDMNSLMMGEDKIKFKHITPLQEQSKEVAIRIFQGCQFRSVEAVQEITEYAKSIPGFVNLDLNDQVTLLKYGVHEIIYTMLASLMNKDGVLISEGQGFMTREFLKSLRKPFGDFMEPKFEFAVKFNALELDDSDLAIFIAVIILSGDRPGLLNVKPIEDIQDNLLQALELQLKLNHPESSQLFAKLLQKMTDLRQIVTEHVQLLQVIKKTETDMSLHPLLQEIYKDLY

The assay has as its target Peroxisome proliferator-activated receptor gamma (Homo sapiens) (UniProt P37231). Kind of assay: qHTS assay to identify small molecule agonists of the peroxisome proliferator-activated receptor gamma (PPARg) signaling pathway (AID 743094). The settings on record: HEK293H PPARg-UAS-bla, beta-lactamase FRET ratio, 17 h; series mostly up to 57 µM. An outline of the steps:
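Stably transfected HEK293H cells (GeneBLAzer PPARg UAS-bla) were incubated with test substances for 17 h at 37C after a 5 h pre-incubation; beta-lactamase activity was then detected by FRET substrate fluorescence.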
Background: In qHTS, concentration-response curves come from the screen itself.
Turning to `O=Cc1cccc(Br)c1`, the Potency result is “inactive”.
With `CN1[C@@H]2CC[C@H]1CC(OC(=O)C(O)c1ccccc1)C2` (stereo partly drawn), the Potency result was “inactive”.
Regarding `CCCCCCCCN1CCCC1=O`, the Potency entry is “inactive”.
In the case of `CC[N+](C)(CC)CCOC(=O)C1c2ccccc2Oc2ccccc21` it was “inactive”; in that of `CCOC(=O)OC(C)OC1=C(C(=O)Nc2ccccn2)N(C)S(=O)(=O)c2ccccc21` (stereo not drawn), “inactive”; in that of `CC(=O)NC(=O)c1ccccc1O`, “inactive”.
As to `CCCCCCCC1CCCC1=O` (stereo not drawn), the Potency result is “inactive”.
In the case of `[Ca+2]` it was “inactive”; in that of `CC(CO)(CO)[N+](=O)[O-]`, “inactive”.
In the case of `CCCc1ncc(C[n+]2ccccc2C)c(N)n1` it was “inactive”.
The entry for `CN1CC(=O)N/C1=N/C(=O)Nc1cccc(Cl)c1` is “inactive”.
Take `CC(C)(C)C(=O)Oc1ccc(S(=O)(=O)Nc2ccccc2C(=O)NCC(=O)O)cc1`: the Potency result was “inactive”.
In the case of `Cc1ccc(-c2ncc(Cl)cc2-c2ccc(S(C)(=O)=O)cc2)cn1` it was “inactive”; in that of `CCCCN1C=CN(C)C1`, “inactive”; in that of `NC(CCC(=O)O)C(=O)O` (stereo not drawn), “inactive”.
In the case of `CC(CC=O)CC(C)(C)C` (stereo not drawn) it was “inactive”; in that of `C[N+]1(C)[C@@H]2CC(OC(=O)[C@H](CO)c3ccccc3)C[C@H]1[C@@H]1O[C@@H]12` (stereo partly drawn), “inactive”; in that of `CC(=O)c1ccc2ccccc2c1`, “inactive”.
The entry for `CCCCc1ccc2c(n1)[C@@H](c1ccc(OC)cc1C[C@H](C)C(=O)O)[C@H](C(=O)O)[C@H]2c1ccc2c(c1)OCO2` is “inactive”; for `CN(C)[C@@H]1C(=O)C(C(=O)NCN2CCCC2)=C(O)[C@@]2(O)C(=O)C3=C(O)c4c(O)cccc4[C@@](C)(O)C3C[C@@H]12` (stereo partly drawn) it is “inactive”.
With `NS(=O)(=O)Cc1noc2ccccc12`, the Potency result is “inactive”.
The entry for `CN(C)C(=O)Oc1ccc[n+](C)c1` is “inactive”; for `CCOC(=O)C1=NOC(c2ccccc2)(c2ccccc2)C1` it is “inactive”.
In the case of `CC/C=C\CCOC(C)OCC` (stereo not drawn) it was “inactive”.
On to `CC(=O)C1CCCCC1=O` (stereo not drawn), for which the Potency result was “inactive”.
In the case of `CCC1C(=O)OCC1Cc1cncn1C` (stereo not drawn) it was “inactive”; in that of `O=S(=O)(O)c1cc(O)c(O)c(S(=O)(=O)O)c1`, “inactive”.
In the case of `CCOc1ccccc1OCC` it was “inactive”; in that of `CCCCCC(=O)OCCc1ccccc1`, “inactive”.
In the case of `CN(C)CCCN(C)CCCN(C)C` it was “inactive”; in that of `COc1ccc2cc1Oc1cc3c(cc1OC)CC[N+](C)(C)[C@H]3Cc1ccc(cc1)Oc1c(OC)c(OC)cc3c1[C@@H](C2)[N+](C)(C)CC3`, “inactive”; in that of `CCCCCC(C)N` (stereo not drawn), “inactive”.
For the compound `CCN[C@@H]1C[C@H](N)[C@@H](OC2OC(CN)=CCC2N)[C@H](O)[C@H]1O[C@H]1OC[C@](C)(O)[C@H](NC)[C@H]1O` (stereo partly drawn), the Potency result is “inactive”.
Turning to `O=[N+]([O-])c1ccc(/C=N\O)o1`, the Potency result is “inactive”.
In the case of `CCN(Cc1ccccc1)c1ccccc1` it was “inactive”.
The entry for `CN(C)CCN(C)CCN(C)C` is “inactive”; for `CCN[C@H]1C[C@H](C)S(=O)(=O)c2sc(S(N)(=O)=O)cc21` it is “inactive”; for `O=C(CO)[C@@H](O)[C@H](O)[C@@H](O)CO` it is “inactive”.
